Most compounds without a hit are left out; they make up all but 7.9% or so of the library.
LASV entry inh – Lassa virus entry inhibition | 300,000 compounds, 1.2% hits | Lassa virus pseudotype entry inhibition, cell reporter | Potency, µM (doses to about 37.9 µM), actives largely listed as inhibitors; calls by dose curve; tested in HEK293 cells; also: nearly all actives have a fitted effect of over 50% in size
HCMV inh – human cytomegalovirus inhibition; AID 1259415; 410,000 compounds, 4.5% hits; activity change, negative = inhibition, % at 57.5 µM; HFF cells, HCMV-luciferase reporter, 72 h; hits give low values; in the data active = activity change below about -60%; inconclusive = no clear call, values can overlap the other calls; inactive = above about -39%
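Luciferase read-out from HCMV-luciferase-infected HFFs (MOI 1 PFU/cell) 72 h post infection at 37C; compounds added after 16 h cell attachment; activity normalized between buffer-only basal and Salinomycin (10uM) inhibitor controls.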
MARV entry inh – inhibitors of Marburg virus binding or cell entry. 300,000 compounds, 1.8% hits. Potency, µM (doses to about 37.8 µM), most hits filed as inhibitors. Marburg virus pseudotyped entry inhibition, cell reporter; calls by dose curve; tested in HEK293 cells
FMDV antiviral – foot and mouth disease virus antiviral activity | FMDV antiviral cell-based qHTS | Potency, µM (series often up to 57.9 µM), actives largely listed as inhibitors | 410,000 compounds, 1.2% hits | AID 1159524; calls by dose curve; tested in HEK293T cells; also: read-out not given here; nearly all actives have a fitted effect of over 45% in size
HCV inhibitor – HCV inhibition | AID 651820 | Huh7.5.1 HCVcc-Cre infection, luciferase reporter, 44 h | Potency, µM (series often up to 41.8 µM), hits mostly inhibitors | 340,000 compounds, 3.4% hits; active = well fitted inhibition curve with a large enough effect; inconclusive = small, poorly fitted or top-dose-only effect, or another doubt; inactive = no such curve, though single readings can be large or run the other way
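After 44 h co-culture of compound, cells and HCVcc-Cre (~0.5 moi), substrate is added for 15 min at room temperature and luciferase measured over 15 sec. Cells were seeded at 1,000/well and pre-cultured 4 h.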
Each line names hits and unclear results; the compound was inactive in the other large screens; ! = a repeat was not active.

COc1ccccc1C(=O)Nc1c(C(=O)c2ccccc2)oc2ccccc12	none (no result: HCV inhibitor)
COc1ccc(/C=N/NC(=O)CN(c2ccc(OC)cc2)S(=O)(=O)c2ccccc2)cc1	none (no result: LASV entry inh, MARV entry inh)
Cc1ccc(NC(=O)/C(=C/c2cccc([N+](=O)[O-])c2)NC(=O)C2CCCCC2)c(C)c1	LASV entry inh inconclusive, HCMV inh -96, MARV entry inh inconclusive (no result: FMDV antiviral)
C[C@H]1[C@@H](NS(=O)(=O)c2cccc([N+](=O)[O-])c2)CC[C@@]23CCCN2C(=O)CCC[C@@H]13	none (no result: LASV entry inh, MARV entry inh, FMDV antiviral, HCV inhibitor)
CSc1nc2nccc(-c3ccc(Cl)cc3)n2n1	none
COc1ccc(NC(=O)C2CCN(S(=O)(=O)c3c(C)noc3/C=C/N(C)C)CC2)cc1	none (no result: LASV entry inh, MARV entry inh)
O=[N+]([O-])c1ccc(SCc2ccncc2)nc1	HCMV inh -84 (no result: LASV entry inh, MARV entry inh)
O=C(NC(=S)Nc1ccccc1Br)C1CC1	none (no result: LASV entry inh, MARV entry inh)
COc1ccc(Cc2ccccc2C(=O)O)cc1	MARV entry inh inconclusive
O=C(c1ccco1)N(CCCN1CCOCC1)c1nc(-c2ccc(Cl)cc2)cs1	LASV entry inh inconclusive, MARV entry inh inconclusive, FMDV antiviral inconclusive, HCV inhibitor 11µM
CCC[C@H](C)n1[nH]c(=O)cc1N	none (no result: LASV entry inh, HCMV inh, FMDV antiviral, HCV inhibitor)
Cc1cnc(C)c(-c2cccc3c2OC(CNC(=O)CN2C(=O)c4ccccc4C2=O)C3)n1 (stereo not given)	none (no result: LASV entry inh, HCMV inh, MARV entry inh, HCV inhibitor)
COc1ccccc1C(=O)Nc1nc2nc(C)c(Cc3ccccc3)c(=O)n2[nH]1	none (no result: HCV inhibitor)
Cc1ccc(-c2cn(CCC(=O)O)c(=O)cn2)cc1	none (no result: LASV entry inh, MARV entry inh, FMDV antiviral, HCV inhibitor)
CCOc1ccc(-c2cc(C(=O)NCCc3ccc(OC)c(OC)c3)c3c(-c4ccc(F)cc4)[nH]nc3n2)cc1	HCMV inh -92 (no result: MARV entry inh, HCV inhibitor)
CCOC(=O)C1C(C(=O)Nc2cccc(C(F)(F)F)c2)C1C(=O)NC(C)C (stereo not given)	LASV entry inh inconclusive, FMDV antiviral 32µM
NS(=O)(=O)c1cccc(NC(=O)COC(=O)/C(=C/c2cccs2)c2cccs2)c1	MARV entry inh inconclusive, FMDV antiviral inconclusive
CCC(=O)OCC(=O)C1(OC(=O)CC)C(C)CC2C3C(Cl)CC4=CC(=O)C=C[C@@]4(C)C3C(O)C[C@@]21C (stereo not given in full)	none (no result: LASV entry inh, HCMV inh, MARV entry inh, HCV inhibitor)
O=C(Nc1cccc(Br)c1)Nc1nc2c(s1)CCCCCC2	HCMV inh -86 (no result: MARV entry inh, HCV inhibitor)
COc1ccc(CNc2nc3ccc(C)cc3s2)c(OC)c1OC	HCV inhibitor inconclusive (no result: LASV entry inh, MARV entry inh)
COc1ccc(-c2cccc(NC(=O)c3cccs3)c2)nn1	HCV inhibitor 3.5µM
COc1ccccc1CNC(=O)c1cccc(S(=O)(=O)N2CCN(c3ccc(F)cc3)CC2)c1	HCV inhibitor 11.2µM (no result: LASV entry inh, MARV entry inh)
COc1ccc(-n2c(C)cc(C(=O)COC(=O)Cn3cnc4ccccc43)c2C)cc1	HCMV inh inconclusive
Cc1sc2ncnc(N3CCN(S(=O)(=O)c4ccc(C(C)(C)C)cc4)CC3)c2c1C	HCMV inh -82, FMDV antiviral inconclusive, HCV inhibitor 5.6µM (no result: LASV entry inh, MARV entry inh)
COc1ccc(/C=C/C(=O)Nc2cccnc2Cl)cc1	none (no result: LASV entry inh, MARV entry inh)
O=C(CCS(=O)(=O)Cc1ccccc1)Nc1nc2c(s1)CCCC2	LASV entry inh inconclusive, HCMV inh -61, MARV entry inh inconclusive, HCV inhibitor inconclusive (no result: FMDV antiviral)
COc1ccc(N(CC(=O)NCc2ccco2)S(=O)(=O)c2ccccc2)cc1	none (no result: LASV entry inh)
CCOC(=O)c1c(C)nc2sc(C(=O)Nc3ccc(OC)cc3)c(N)c2c1-c1ccc(OC)cc1	LASV entry inh inconclusive, HCMV inh inconclusive, MARV entry inh inconclusive, HCV inhibitor 3.5µM
CN1/C(=C/c2cccc[n+]2CCO)Sc2ccccc21	HCMV inh inconclusive
CN1CCC(N(C)C(=O)c2cc(S(=O)(=O)N(C)c3ccccc3)ccc2Cl)CC1	none (no result: LASV entry inh, MARV entry inh)
Cc1cc(C)cc(C(=O)OCC(=O)Nc2ncccn2)c1	none (no result: LASV entry inh, MARV entry inh)
CC1CCN(S(=O)(=O)c2cccc(C(=O)NCC3CCCO3)c2)CC1 (stereo not given)	LASV entry inh 6.31µM
COc1cc(C2C(C#N)=C(N)Oc3c2ccc2ccccc32)ccc1OCC(=O)Nc1cccc(C)c1 (stereo not given)	LASV entry inh 10µM, MARV entry inh inconclusive, FMDV antiviral inconclusive, HCV inhibitor inconclusive
Cc1ccc(NC(=O)CN2CCN(C(=O)c3ccco3)CC2)cc1S(=O)(=O)N(C)C	none
Cc1ccc(CC(=O)Nc2nc3c(s2)CCCC3)cc1	LASV entry inh inconclusive, HCMV inh -73, MARV entry inh inconclusive
COc1cc(NC(=O)c2ccccc2)c(C)cc1NC(=O)CC(CC(=O)O)c1ccccc1 (stereo not given)	none (no result: HCMV inh)
CNC(=O)Nc1cccc(-c2cc(-c3c(Cl)cccc3Cl)no2)c1	HCMV inh -74, MARV entry inh inconclusive
C/C=C/c1ccc(OCCCCN2C(=O)NC(C)(C)C2=O)c(OC)c1	LASV entry inh 18.3µM, MARV entry inh inconclusive, HCV inhibitor inconclusive
CC(Oc1cc(F)ccc1[N+](=O)[O-])C(=O)N(C)CC(=O)Nc1ccccc1C(F)(F)F (stereo not given)	HCV inhibitor inconclusive
CCn1nc(C)cc1C(=O)NCC1Cc2cccc(-c3cccnc3)c2O1 (stereo not given)	none (no result: LASV entry inh, HCMV inh, MARV entry inh, HCV inhibitor)
c1ccc2c(c1)[nH]c1c3ccccc3sc21	HCV inhibitor 11µM (no result: LASV entry inh, MARV entry inh)
O=C(Nc1ccccc1F)C(=Cc1sc(N2CCOCC2)nc1-c1ccccc1)C(=O)Nc1ccccc1F	HCMV inh -70
Cc1ccc(C)c(-c2cc(C(=O)Nc3sc(C)c(C)c3C(N)=O)c3ccccc3n2)c1	LASV entry inh inconclusive, MARV entry inh inconclusive, FMDV antiviral 22µM, HCV inhibitor 11µM
O=C(c1cnc2ccc3ccccc3c2c1)c1cc(F)ccc1O	FMDV antiviral inconclusive, HCV inhibitor 5.6µM (no result: LASV entry inh, MARV entry inh)
COc1ccc(Nc2nc(NCc3ccco3)nc(N3CCOCC3)n2)cc1	HCMV inh inconclusive, MARV entry inh 2.82µM, HCV inhibitor inconclusive
COc1ccccc1CNC(=O)COC(=O)c1ccc(C)c(S(=O)(=O)N2CCOCC2)c1	none
O=C(Nc1ccc2c(c1)CCCN2C(=O)c1cccs1)c1ccccc1C(F)(F)F	LASV entry inh inconclusive, HCMV inh -71.5 (no result: MARV entry inh, HCV inhibitor)
COc1cccc(-c2cc(C(F)(F)F)nc(-n3cncn3)n2)c1	MARV entry inh inconclusive
CCCc1ccc(Oc2cn[nH]c2-c2ccc(O)cc2O)cc1	LASV entry inh inconclusive, HCMV inh -68, HCV inhibitor inconclusive
Cn1c(SCc2ccccc2)nnc1C1CCCN(Cc2cccc3ncccc23)C1 (stereo not given)	none (no result: LASV entry inh, HCMV inh, MARV entry inh, HCV inhibitor)
COc1ccc(C(=O)CCC(=O)NCCc2c[nH]c3ccccc23)cc1	HCMV inh -103.6
CC(C)(C)NC(=O)C(c1ccc(O)cc1)N(Cc1ccccc1)C(=O)CCC(=O)Nc1nccs1 (stereo not given)	none
CCOc1ccccc1NC(=O)C(=O)NCC(c1cccnc1)N1CCN(c2ccccc2)CC1 (stereo not given)	FMDV antiviral inconclusive (no result: MARV entry inh, HCV inhibitor)

Compound activity as filed in PubChem.
